These results are taken from PubChem BioAssay (NCI).

Compounds without any hit were thinned out: in the full panel of roughly 83,000, 20% have a hit.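 Percent growth is the endpoint: 0 to 100 indicates growth inhibition (40 means 60% inhibition), 0 means no net growth, and negative values indicate cell death.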 Values without a mark were called inactive. Activity calls are given as the source filed them. The calls were made as follows: active = growth percent below 10; inactive = the rest.

Some test systems named below: NCI-H23 lung; NCI-H226 lung; NCI-H322M lung; HOP-62 NSCLC; NCI-H460 lung; NCI-H522 lung; A549/ATCC NSCLC; 786-0 renal; COLO 205 colon; DU-145 prostate; K-562 leukemia; MALME-3M melanoma; MDA-MB-231 breast; RXF 393 renal; SF-268 CNS; SF-295 CNS; SF-539 CNS; UACC-257 melanoma; M14 melanoma; HCT-15 colon.
Holding throughout (assay): NCI-60 one-dose screen, 48 h (100 = growth as untreated, 0 = no growth, -100 = all killed)
Settings in all cases: 10 µM

As for `CC(=O)OCc1cc(-c2nc3ccccc3[nH]c2=O)nn1-c1ccc(Cl)cc1`, the growth was 91.5% in the assay on NCI-H23 lung; 93% in the assay with NCI-H226 lung; 107% with NCI-H322M lung; 94.9% with HOP-62 NSCLC; 104% in the assay on NCI-H460 lung; -30.6% (active) in the assay on NCI-H522 lung. Moreover, the growth was 52% in the assay on A549/ATCC NSCLC; 96.4% in the assay on 786-0 renal; 126% in the assay with COLO 205 colon; 110% in the assay on DU-145 prostate; 93.4% in the assay with K-562 leukemia; 108% with MALME-3M melanoma. The growth in the assay with MDA-MB-231 breast was 98.1%; with RXF 393 renal, 102%; in the assay with SF-268 CNS, 109%; in the assay on SF-295 CNS, 96.5%; in the assay with SF-539 CNS, 90.2%; in the assay with UACC-257 melanoma, 14.8%. The growth was 97.2% in the assay with M14 melanoma and 88% in the assay with HCT-15 colon.

`CN(C)C(=S)N/N=C\C=N/NC(=S)N(C)C`: the growth with NCI-H23 lung was 62.6%; in the assay on NCI-H226 lung it was 76.9%; with NCI-H322M lung, 48.9%; in the assay on HOP-62 NSCLC it was 92.9%; in the assay on NCI-H460 lung, 23.7%; in the assay with NCI-H522 lung it was 1.5% (active). The growth is 40.1% with A549/ATCC NSCLC; 85.3% with 786-0 renal; -1.67% (active) in the assay with COLO 205 colon; 37.4% in the assay on DU-145 prostate; 1.44% (active) in the assay with K-562 leukemia; 58.5% in the assay with MALME-3M melanoma. For the same molecule, the growth in the assay on MDA-MB-231 breast is 37.3%; in the assay on RXF 393 renal it was 55.4%; with SF-268 CNS, 84.6%; with SF-295 CNS, 68.8%; in the assay on SF-539 CNS, 84.6%; in the assay on UACC-257 melanoma it was 33.4%. Further, the growth with M14 melanoma was 47.9%; in the assay on HCT-15 colon, 31.5%.

For the molecule `CCOC1(OCC)OC(c2ccccc2)=C(C#N)C(/C=C\c2ccccc2)C1(OCC)OCC` (stereo not given), the growth in the assay with NCI-H23 lung was 82.4%; in the assay on NCI-H226 lung, 81.2%; in the assay with NCI-H322M lung, 84.3%; with HOP-62 NSCLC, 91.5%; in the assay with NCI-H460 lung, 81.8%; in the assay on NCI-H522 lung, 82.3%. The growth was 82.5% with A549/ATCC NSCLC; 87.4% in the assay with 786-0 renal; 88.9% in the assay with COLO 205 colon; 89.7% in the assay with DU-145 prostate; 73.3% in the assay with K-562 leukemia; 73.7% in the assay on MALME-3M melanoma. The growth with MDA-MB-231 breast is 85.1%; in the assay on RXF 393 renal it was 60.1%; with SF-268 CNS it was 79.8%; in the assay with SF-295 CNS it was 94.1%; with SF-539 CNS, 100%; in the assay with UACC-257 melanoma, 81%. The values for the growth with M14 melanoma and in the assay on HCT-15 colon were 78% and 81.7%, respectively.

With `CC/C(C)=C(\C)C(=O)O`, the growth in the assay with NCI-H23 lung is 101%; in the assay on NCI-H226 lung it was 96.5%; in the assay on NCI-H322M lung, 89.5%; with HOP-62 NSCLC, 95%; in the assay on NCI-H460 lung, 105%; with NCI-H522 lung, 89.3%. The growth is 101% in the assay on A549/ATCC NSCLC; 98.5% in the assay with 786-0 renal; 104% with COLO 205 colon; 104% in the assay with DU-145 prostate; 100% in the assay with K-562 leukemia; 99.7% with MALME-3M melanoma. Further, the growth in the assay on MDA-MB-231 breast is 111%; in the assay with RXF 393 renal, 110%; with SF-268 CNS, 105%; with SF-295 CNS it was 94.7%; in the assay on SF-539 CNS, 104%; with UACC-257 melanoma, 91.7%. Besides, the growth with M14 melanoma is 104%; in the assay with HCT-15 colon, 107%.

In the case of `CCN(CC)CCSCCN(CC)CC`, the growth in the assay with NCI-H23 lung was 102%; in the assay with NCI-H226 lung, 101%; with NCI-H322M lung, 109%; in the assay with HOP-62 NSCLC, 108%; in the assay on NCI-H460 lung it was 102%; in the assay with NCI-H522 lung, 84.1%. In addition, the growth is 103% in the assay with A549/ATCC NSCLC; 102% in the assay with 786-0 renal; 106% with COLO 205 colon; 109% in the assay on DU-145 prostate; 100% in the assay with K-562 leukemia; 106% in the assay on MALME-3M melanoma. The growth was 118% in the assay on MDA-MB-231 breast; 104% with RXF 393 renal; 106% in the assay on SF-268 CNS; 101% in the assay with SF-295 CNS; 97% in the assay on SF-539 CNS; 97.6% in the assay with UACC-257 melanoma. In addition, the growth in the assay with M14 melanoma is 111%; in the assay with HCT-15 colon it was 97.9%.

For `CS(=O)(=O)Nc1ccc(Nc2c3ccccc3nc3cc(N)ccc23)cc1`, the growth in the assay on NCI-H23 lung was 20.5%; with NCI-H226 lung, -13.9% (active); in the assay on NCI-H322M lung, 42%; in the assay on HOP-62 NSCLC it was 11.9%; in the assay with NCI-H460 lung it was 1.01% (active); in the assay on NCI-H522 lung, -11.5% (active). Also, the growth was 11% in the assay on A549/ATCC NSCLC; 2.37% (active) with 786-0 renal; 51.9% in the assay on COLO 205 colon; 16.9% with DU-145 prostate; 22.7% in the assay on K-562 leukemia; -32.7% (active) in the assay with MALME-3M melanoma. Further, the growth in the assay with MDA-MB-231 breast is 85.8%; in the assay with RXF 393 renal, 64.2%; in the assay on SF-268 CNS, 13%; in the assay with SF-295 CNS, -23.3% (active); with SF-539 CNS, 2.88% (active); in the assay on UACC-257 melanoma it was 0.44% (active). Moreover, the growth in the assay on M14 melanoma is 7.54% (active); with HCT-15 colon, 73.6%.

Turning to `COc1cc(Cl)cc(-c2nn(-c3cccc(NC(=O)Nc4ccc(Cl)c(C(F)(F)F)c4)c3)cc2-c2ccncc2)c1`, the growth in the assay with NCI-H23 lung was 0.301% (active); with NCI-H226 lung, -2.82% (active); in the assay with NCI-H322M lung it was 18.7%; in the assay with HOP-62 NSCLC it was 13.5%; in the assay on NCI-H460 lung, 2.76% (active); in the assay on NCI-H522 lung, -10.4% (active). Moreover, the growth with A549/ATCC NSCLC is 5.2% (active); with 786-0 renal, -4.76% (active); in the assay with COLO 205 colon it was -48.3% (active); in the assay with DU-145 prostate, 15.2%; in the assay with K-562 leukemia, 8.93% (active); in the assay on MALME-3M melanoma, -19.8% (active). The growth was -30.8% (active) in the assay on MDA-MB-231 breast; -29.9% (active) in the assay with RXF 393 renal; 22.9% in the assay on SF-268 CNS; -7.48% (active) in the assay on SF-295 CNS; -1.17% (active) with SF-539 CNS; -25.9% (active) in the assay with UACC-257 melanoma. Further, the growth with M14 melanoma was 3.99% (active); in the assay on HCT-15 colon it was 7.28% (active).
